Measured values as given in PubChem BioAssay.
Active and inactive are the calls of the source.

How the values were obtained:
Albumin (Bos taurus) = Albumin (Bos taurus) (UniProt P02769); test: bovine serum albumin binders on microarray, profiling panel, artefact control for SMM control protein annotation, biochemical, small-molecule microarray, Alexa647 label, 635/667 nm fluorescence (AID 1118); settings: BSA-A647 binding, fluorescence 635 nm, higher = more signal;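 further: score merges 667 nm emission intensity and signal-to-noise per printed compound spot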
[1] = small-molecule microarray binders of probe aXIP, primary screen, biochemical, NeuroSMM set, 635/667 nm fluorescence (AID 1119); settings: higher = more signal, called active from +8 up or from −8 down;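 further: probe is the protein aXip251-270 applied at 1 µg/mL to compound-printed slides; binding of probe to printed compounds measured as 667 nm fluorescence plus signal to noise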
[2] = small-molecule binders of probe aNOTCH3, primary screen, biochemical, small-molecule microarray, 635/667 nm fluorescence (AID 1120); settings: higher = more signal;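 further: probe is a biotin-tagged antibody raised against NOTCH3 rather than NOTCH3 protein; score merges spot fluorescence near 667 nm with spot signal to noise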
[3] = small-molecule binders of probe aNOTCH2, primary screen, biochemical, small-molecule microarray, 635/667 nm fluorescence (AID 1121); settings: higher = more signal;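 further: score merges feature fluorescence read at 667 nm with its signal to noise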
[4] = molecular target: Carbonic anhydrase 2 (Homo sapiens) (UniProt P00918); test: CAII small-molecule binders, profiling panel, biochemical, small-molecule microarray, Alexa647-labelled CAII (AID 1122); settings: CAII-A647 binding fluorescence, higher = more signal
[5] = COS7 lysate on small-molecule microarray, probe aHis, 635 nm (AID 1123); settings: COS7 cell lysate, fluorescence, higher = more signal;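 further: z-score combines 667nm fluorescence intensity with signal-to-noise per printed compound spot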
[6] = compound binding in COS7 lysate, probe aLAP1, primary screen, cell lysate, small-molecule microarray (AID 1124); settings: probe aLAP1, fluorescence, higher = more signal;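 further: lysate comes from COS7 cells expressing LAP1 and is applied at 0.3 µg/mL; score merges spot fluorescence near 667 nm with signal-to-noise over triplicate slides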
Sam68 (KHDRBS1) = test: Sam68 small-molecule binders, primary screen, biochemical, small-molecule microarray, 635 nm fluorescence (AID 1125); settings: small-molecule microarray binding, higher = more signal;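 further: score merges 667 nm channel intensity with signal to noise over triplicate slides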
[7] = tested on: Chordin-like protein 2 (CHRDL2); test: CHRDL2 small-molecule binders, primary screen, biochemical, small-molecule microarray, 635 nm fluorescence (AID 1126); settings: small-molecule microarray binding, fluorescence 635 nm; higher = more signal;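 further: printed compound slides probed with Chrdl2 protein at 4 µg/mL for 1 h at 4 C; score merges 667 nm emission intensity with signal to noise over three replicate slides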
[8] = molecular target: Concanavalin-A (Canavalia ensiformis) (UniProt P02866); test: ConA small-molecule binders, primary screen, artefact control for SMM control protein annotation, biochemical, small-molecule microarray, Alexa647 label, 635 nm (AID 1127); settings: ConA-A647 binding fluorescence, higher = more signal;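 further: z combines 667 nm emission intensity with signal-to-noise across three replicate slides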
[9] = anti-His antibody binders, primary screen, artefact control for SMM control protein annotation, biochemical, small-molecule microarray, 635 nm fluorescence (AID 1128); settings: anti-His Alexa647 antibody binding, higher = more signal;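 further: score merges feature fluorescence with signal-to-noise for each printed compound spot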
[10] = tested on: Human papillomavirus type 1a E7 protein (residues 1-88); test: HPV1a E7 small-molecule binders, primary screen, biochemical, small-molecule microarray, residues 1-88, 635 nm (AID 1129); settings: small-molecule microarray binding, fluorescence 635 nm; higher = more signal
[11] = molecular target: Focal adhesion kinase 1 (Homo sapiens) (UniProt Q05397); test: small-molecule microarray binders of FAK, primary screen, biochemical, 635/667 nm fluorescence, BSA, DTT (AID 1130); settings: PTK2 binding, 635 nm fluorescence, higher = more signal;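 further: composite of spot emission at 667 nm and signal to noise over triplicate slides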
[12] = tested on: Fibrinogen (Alexa647-labelled); test: fibrinogen binders on compound microarrays, profiling panel, artefact control for SMM control-protein annotation, biochemical, small-molecule microarray, 635/667 nm fluorescence (AID 1131); settings: fibrinogen-A647 binding fluorescence, higher = more signal;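 further: z-score merges 667 nm fluorescence with per-spot signal-to-noise over triplicate slides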
[13] = molecular target: Follistatin (Homo sapiens) (UniProt P19883); test: follistatin binders on small-molecule microarrays, primary screen, biochemical, small-molecule microarray, 635/667 nm fluorescence (AID 1132); settings: FST binding, 635 nm fluorescence, higher = more signal
[14] = molecular target: Fibroblast growth factor 2 (Homo sapiens) (UniProt P09038); test: FGF2 binders on small-molecule microarrays, primary screen, biochemical, small-molecule microarray, 635/667 nm fluorescence (AID 1133); settings: small-molecule microarray binding, FGF2, fluorescence 635/667; higher = more signal
[15] = mitochondrial membrane potential change in A549 cells, profiling panel, cell-based, JC-1 fluorescence, basal, 24 h, 100 nL (AID 1138); settings: higher = more signal;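 further: A549 lung adenocarcinoma cells under basal conditions with no added stimulus; test concentration not given here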
Lefty1 = Lefty1 binders on small-molecule microarrays, primary screen, biochemical, small-molecule microarray, 635/667 nm fluorescence (AID 1139); settings: small-molecule microarray binding, fluorescence 635/667; higher = more signal
[16] = tested on: wheat germ agglutinin (Triticum aestivum), Alexa647-labelled; test: wheat germ agglutinin binders on compound microarrays, profiling panel, artefact control for SMM control-protein annotation, biochemical, small-molecule microarray, 635/667 nm fluorescence (AID 1140); settings: WGA-A647 binding, 635 nm fluorescence, higher = more signal;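 further: score merges 667 nm feature emission with signal to noise over triplicate slides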
[17] = molecular target: Luciferin 4-monooxygenase (Photinus pyralis) (UniProt P08659); test: firefly luciferase enzyme inhibitors, primary screen, biochemical, luminescence, purified enzyme, 2006 set (AID 1141); settings: SteadyGlo luminescence, 30 min, higher = more signal, called active from +8 up or from −8 down;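 further: cell-free assay with purified firefly luciferase at 100 ng per well in PBS; test concentration not given here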
Sequence of Luciferin 4-monooxygenase (Photinus pyralis) (P08659 whole entry, looked up): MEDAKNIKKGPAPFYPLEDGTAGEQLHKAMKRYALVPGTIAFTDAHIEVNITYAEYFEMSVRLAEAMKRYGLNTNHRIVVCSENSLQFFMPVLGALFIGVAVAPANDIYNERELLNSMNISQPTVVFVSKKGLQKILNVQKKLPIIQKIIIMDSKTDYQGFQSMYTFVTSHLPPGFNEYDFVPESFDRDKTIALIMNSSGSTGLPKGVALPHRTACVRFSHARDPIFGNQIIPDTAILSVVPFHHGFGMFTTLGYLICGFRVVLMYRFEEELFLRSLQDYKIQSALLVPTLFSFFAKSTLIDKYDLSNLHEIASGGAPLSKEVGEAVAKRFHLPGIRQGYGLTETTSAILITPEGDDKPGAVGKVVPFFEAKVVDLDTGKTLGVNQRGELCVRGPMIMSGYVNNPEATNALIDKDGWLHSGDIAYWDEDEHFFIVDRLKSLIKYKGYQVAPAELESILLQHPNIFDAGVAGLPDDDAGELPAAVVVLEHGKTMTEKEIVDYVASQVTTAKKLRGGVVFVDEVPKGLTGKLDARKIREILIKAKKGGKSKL

Sequence of Albumin (Bos taurus) (P02769 whole entry, looked up): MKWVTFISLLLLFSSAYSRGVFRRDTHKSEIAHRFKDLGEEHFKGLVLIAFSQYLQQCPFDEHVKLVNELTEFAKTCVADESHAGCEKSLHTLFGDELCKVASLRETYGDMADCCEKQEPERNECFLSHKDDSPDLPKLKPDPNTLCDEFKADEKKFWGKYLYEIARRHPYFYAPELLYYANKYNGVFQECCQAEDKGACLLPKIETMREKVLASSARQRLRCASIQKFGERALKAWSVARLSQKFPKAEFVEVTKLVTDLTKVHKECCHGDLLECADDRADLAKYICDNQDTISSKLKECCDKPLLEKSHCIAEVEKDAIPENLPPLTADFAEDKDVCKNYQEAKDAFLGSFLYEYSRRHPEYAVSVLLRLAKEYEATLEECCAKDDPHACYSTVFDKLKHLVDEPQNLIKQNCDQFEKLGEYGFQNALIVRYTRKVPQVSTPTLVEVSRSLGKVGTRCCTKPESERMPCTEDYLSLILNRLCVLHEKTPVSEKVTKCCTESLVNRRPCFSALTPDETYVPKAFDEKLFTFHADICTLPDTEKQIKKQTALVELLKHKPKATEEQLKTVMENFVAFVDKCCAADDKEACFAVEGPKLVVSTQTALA
Sequence of Follistatin (Homo sapiens) (P19883 whole entry, looked up): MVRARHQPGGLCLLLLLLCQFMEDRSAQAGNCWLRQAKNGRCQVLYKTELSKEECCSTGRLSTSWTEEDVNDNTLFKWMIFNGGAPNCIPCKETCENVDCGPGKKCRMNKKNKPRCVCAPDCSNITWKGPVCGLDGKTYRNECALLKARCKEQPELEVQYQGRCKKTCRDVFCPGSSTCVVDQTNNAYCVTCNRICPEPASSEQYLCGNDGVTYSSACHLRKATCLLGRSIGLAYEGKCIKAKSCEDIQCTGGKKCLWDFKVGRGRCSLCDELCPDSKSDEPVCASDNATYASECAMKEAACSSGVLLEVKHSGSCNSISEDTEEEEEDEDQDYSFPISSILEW
Sequence of Fibroblast growth factor 2 (Homo sapiens) (P09038 whole entry, looked up): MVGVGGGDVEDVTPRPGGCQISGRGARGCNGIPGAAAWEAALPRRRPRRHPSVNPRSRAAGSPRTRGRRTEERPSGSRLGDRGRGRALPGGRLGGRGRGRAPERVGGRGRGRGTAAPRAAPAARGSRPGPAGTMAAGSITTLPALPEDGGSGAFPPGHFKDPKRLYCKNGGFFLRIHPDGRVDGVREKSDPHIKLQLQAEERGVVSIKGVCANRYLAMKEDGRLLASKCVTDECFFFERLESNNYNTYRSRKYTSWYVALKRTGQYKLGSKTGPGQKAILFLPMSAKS
Sequence of Focal adhesion kinase 1 (Homo sapiens) (Q05397 whole entry, looked up): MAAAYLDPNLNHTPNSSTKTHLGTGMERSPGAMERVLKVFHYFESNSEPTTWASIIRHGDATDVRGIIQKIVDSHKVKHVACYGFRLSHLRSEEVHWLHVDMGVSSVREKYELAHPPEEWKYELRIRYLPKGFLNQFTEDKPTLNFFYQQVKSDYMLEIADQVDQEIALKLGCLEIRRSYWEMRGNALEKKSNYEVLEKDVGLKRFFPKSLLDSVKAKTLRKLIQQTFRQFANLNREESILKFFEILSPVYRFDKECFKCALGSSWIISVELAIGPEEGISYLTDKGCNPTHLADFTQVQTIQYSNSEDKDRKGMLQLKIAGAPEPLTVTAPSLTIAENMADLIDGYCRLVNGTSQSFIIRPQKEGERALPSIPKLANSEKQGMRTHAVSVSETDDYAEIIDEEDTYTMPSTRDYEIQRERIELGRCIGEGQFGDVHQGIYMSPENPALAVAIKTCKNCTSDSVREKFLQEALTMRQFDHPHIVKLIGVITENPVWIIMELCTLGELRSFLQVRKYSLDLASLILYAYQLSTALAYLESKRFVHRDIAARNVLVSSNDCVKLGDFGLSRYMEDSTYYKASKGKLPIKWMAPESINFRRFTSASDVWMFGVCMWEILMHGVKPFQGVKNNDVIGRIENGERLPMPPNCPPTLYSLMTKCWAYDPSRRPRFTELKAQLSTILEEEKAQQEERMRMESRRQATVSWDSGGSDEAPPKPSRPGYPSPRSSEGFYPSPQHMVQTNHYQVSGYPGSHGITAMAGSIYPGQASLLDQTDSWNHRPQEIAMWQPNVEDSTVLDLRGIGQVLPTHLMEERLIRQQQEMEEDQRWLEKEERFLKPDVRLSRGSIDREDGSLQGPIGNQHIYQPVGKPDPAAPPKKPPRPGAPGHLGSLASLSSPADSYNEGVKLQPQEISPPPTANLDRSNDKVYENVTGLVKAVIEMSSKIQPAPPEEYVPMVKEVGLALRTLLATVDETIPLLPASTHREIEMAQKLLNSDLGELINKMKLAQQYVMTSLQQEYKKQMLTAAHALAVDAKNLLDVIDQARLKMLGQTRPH
Sequence of Concanavalin-A (Canavalia ensiformis) (P02866 whole entry, looked up): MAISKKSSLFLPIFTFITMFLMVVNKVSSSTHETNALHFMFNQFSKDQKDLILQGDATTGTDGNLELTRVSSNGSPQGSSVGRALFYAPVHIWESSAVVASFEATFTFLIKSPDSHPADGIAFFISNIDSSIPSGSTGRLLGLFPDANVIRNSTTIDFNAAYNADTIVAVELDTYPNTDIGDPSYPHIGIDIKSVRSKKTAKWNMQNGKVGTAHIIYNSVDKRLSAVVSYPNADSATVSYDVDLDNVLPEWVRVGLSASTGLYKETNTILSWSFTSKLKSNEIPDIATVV

COc1cc2c(cc1O)C(C)N(Cc1cccc(OC(F)(F)F)c1)CC2 (stereo not given)
composite z-score (Albumin (Bos taurus)): 0.986 | composite Z-score [1]: 0.414 (inactive) | composite z-score [2]: -0.0204 | composite z-score [3]: -0.0839 | composite z-score [4]: 0.662 | composite z-score [5]: 2.23 | composite z-score [6]: 0.572 | composite z-score (Sam68 (KHDRBS1)): 0.851 | composite z-score [7]: -0.236 | composite z-score [8]: 0.446 | composite z-score [9]: 1.72 | composite z-score [10]: 1.13 | composite z-score [11]: -0.135 | composite z-score [12]: 0.966 | composite z-score [13]: 0.659 | composite z-score [14]: -0.258 | z-score [15]: -0.681 | composite z-score (Lefty1): 0.108 | composite z-score [16]: 0.984 | z-score [17]: 1.35 (inactive)

CC(C)NC(=O)[C@@]1(Cc2ccccc2I)c2ccccc2C(=O)N(Cc2ccccc2)[C@H]1c1ccc(CO)cc1
composite z-score (Albumin (Bos taurus)): 0.162 | composite Z-score [1]: 1.17 (inactive) | composite z-score [2]: 0.204 | composite z-score [3]: -0.0608 | composite z-score [4]: 0.481 | composite z-score [5]: 1.96 | composite z-score [6]: 0.206 | composite z-score (Sam68 (KHDRBS1)): 1.29 | composite z-score [7]: 0.325 | composite z-score [8]: 0.968 | composite z-score [9]: 3.2 | composite z-score [10]: 1.19 | composite z-score [11]: 1.05 | composite z-score [12]: 0.387 | composite z-score [13]: 1.29 | composite z-score [14]: 1.07 | z-score [15]: 0.188 | composite z-score (Lefty1): 1.19 | composite z-score [16]: 0.131 | z-score [17]: 0.277 (inactive)

COc1ccc(CCNC(=O)[C@@]2(c3ccc([N+](=O)[O-])cc3)CC(=O)N(CC34CC5CC(CC(C5)C3)C4)[C@@H]2c2ccc(CO)cc2)cc1
composite z-score (Albumin (Bos taurus)): -0.191 | composite Z-score [1]: 0.22 (inactive) | composite z-score [2]: 0.0494 | composite z-score [3]: -0.0617 | composite z-score [4]: 0.18 | composite z-score [5]: 1.11 | composite z-score [6]: -0.291 | composite z-score (Sam68 (KHDRBS1)): 1.09 | composite z-score [7]: 0.647 | composite z-score [8]: 1.12 | composite z-score [9]: 1.59 | composite z-score [10]: 1.17 | composite z-score [11]: 0.397 | composite z-score [12]: 0.347 | composite z-score [13]: 1.41 | composite z-score [14]: 1.21 | z-score [15]: -0.483 | composite z-score (Lefty1): 0.981 | composite z-score [16]: -0.037 | z-score [17]: 0.41 (inactive)

[N-]=[N+]=NCc1ccccc1C[C@@]1(C(=O)N2CCOCC2)N=C(c2ccc(OCCCO)cc2)O[C@@H]1c1ccccc1CN=[N+]=[N-]
composite z-score (Albumin (Bos taurus)): 0.922 | composite Z-score [1]: 0.696 (inactive) | composite z-score [2]: 0.713 | composite z-score [3]: 0.266 | composite z-score [4]: 0.586 | composite z-score [5]: 2.61 | composite z-score [6]: 1.29 | composite z-score (Sam68 (KHDRBS1)): 1.31 | composite z-score [7]: -0.725 | composite z-score [8]: 1.14 | composite z-score [9]: 3.09 | composite z-score [10]: 1.25 | composite z-score [11]: 0.829 | composite z-score [12]: 0.978 | composite z-score [13]: 1.05 | composite z-score [14]: 0.684 | z-score [15]: 0.74 | composite z-score (Lefty1): 0.365 | composite z-score [16]: 1.3 | z-score [17]: -0.832 (inactive)

COCCCNC(=O)[C@@]1(C)c2ccccc2C(=O)N(Cc2cc(C(F)(F)F)cc(C(F)(F)F)c2)[C@H]1c1ccc(CO)cc1
composite z-score (Albumin (Bos taurus)): -0.0502 | composite Z-score [1]: 0.318 (inactive) | composite z-score [2]: -0.256 | composite z-score [3]: -0.0173 | composite z-score [4]: 0.74 | composite z-score [5]: 1.68 | composite z-score [6]: -0.066 | composite z-score (Sam68 (KHDRBS1)): -0.21 | composite z-score [7]: -2.46 | composite z-score [8]: 0.851 | composite z-score [9]: -0.12 | composite z-score [10]: -0.203 | composite z-score [11]: 0.295 | composite z-score [12]: 0.207 | composite z-score [13]: -0.672 | composite z-score [14]: -1.5 | z-score [15]: 0.509 | composite z-score (Lefty1): -0.191 | composite z-score [16]: 0.0593 | z-score [17]: 1.16 (inactive)

COCCOC(=O)N1C(=O)[C@@]2(c3cc(C#CCC(C(=O)OC)C(=O)OC)ccc31)[C@H](c1ccccc1OCCO)N1[C@H](c3ccccc3)[C@H](c3ccccc3)OC(=O)[C@H]1[C@@H]2C(=O)N1CCc2cc(OC)c(OC)cc2C1
composite z-score (Albumin (Bos taurus)): 0.534 | composite Z-score [1]: 0.405 (inactive) | composite z-score [2]: 0.134 | composite z-score [3]: -0.16 | composite z-score [4]: 0.45 | composite z-score [5]: 0.833 | composite z-score [6]: 0.211 | composite z-score (Sam68 (KHDRBS1)): 1.29 | composite z-score [7]: 0.787 | composite z-score [8]: 1.16 | composite z-score [9]: 0.89 | composite z-score [10]: 1.19 | composite z-score [11]: 1.33 | composite z-score [12]: 0.938 | composite z-score [13]: 1.41 | composite z-score [14]: 1.49 | z-score [15]: -0.978 | composite z-score (Lefty1): 1.47 | composite z-score [16]: 0.784 | z-score [17]: -0.882 (inactive)
